Screen size: about 6,200 compounds; about 2,900 (47%) were called active. Cut-off read from the data, not from the text of the source: active = inhibition above about 50%; inactive = the rest. So high a share suggests a set chosen from earlier hits. The list shows a part of the results.

The assay can be described thus: Mycobacterium tuberculosis growth inhibition, primary screen (AID 1259343). Particulars: inhibition: at 10 µM, stronger effect = higher value; outcome: 10 uM.
Turning to `S=C(NCc1ccco1)N1CCC2CCCCC2C1` (stereo unspecified), the inhibition is 86.6% (active).

Consider `c1ccc(-c2noc(CCCc3c[nH]c4ccccc34)n2)cc1`, for which the inhibition is 71.6% (active).

As for `O=C(Nc1ccc(-c2nc3ccccc3o2)cc1)C1CCN(C(=O)C2CCCCO2)CC1` (stereo unspecified), the inhibition is 34.5% (inactive).

Consider `Nc1c(C(=O)c2ccc(Br)s2)oc2ccccc12`, for which the inhibition was 43.5% (inactive).

Regarding `O=S(=O)(NCc1ccc(Cl)cc1)N1CCCCCC1`, the inhibition is 10.6% (inactive).

For `CCn1c(=S)[nH]c2scc(-c3cccs3)c2c1=O`, the inhibition was 98.8% (active).

Take `Cc1nn(-c2ccccc2)c(Cl)c1C(=O)Nc1cccc(C(F)(F)F)c1`: the inhibition is 38.3% (inactive).

As to `COc1ccc(O)c(C=Nn2c(C)csc2=NC(C)C)c1`, the inhibition was 34% (inactive).

Consider `CCOC(=O)NN=C(C)c1ccc(Cl)s1`, for which the inhibition is 19.5% (inactive).

In the case of `CC(C)N1C(=O)c2ccccc2NS1(=O)=O`, the inhibition is 72.9% (active).

In the case of `Cc1nonc1CN(C)C(=O)c1coc(COc2cccc(C(F)(F)F)c2)n1`, the inhibition is 22.3% (inactive).

As to `CCN(CCS(=O)(=O)c1cc(Cl)ccc1Cl)CC(=O)NC(C)C`, the inhibition was -1.76% (inactive).

Take `CCN(C)c1cc(N2CCN(Cc3cc4ccccc4n3C)CC2)ncn1`: the inhibition is 49.3% (inactive).

Regarding `CCCCn1nc(C)c(C(=O)NCc2ccc(Cl)s2)c1Cl`, the inhibition is -14.6% (inactive).

As for `Cc1cnc(C(=O)NCc2ccc3c(c2)OCO3)cn1`, the inhibition is 63.5% (active).

In the case of `O=C1CCC(C(=O)Nc2ccc(F)c(-n3cccc3)c2)CN1` (stereo unspecified), the inhibition was 68.1% (active).

Turning to `COc1ccc(N=Cc2c(NCCO)nc3c(C)cccn3c2=O)cc1`, the inhibition is 75.7% (active).

In the case of `O=C(COc1cccc(F)c1)N1CCC(c2ccc(O)cc2)CC1`, the inhibition is 39.3% (inactive).

Regarding `COc1ccc(Nc2ccc3c(C4CC4)noc3n2)cc1`, the inhibition was 85.2% (active).

As for `CN(C)Cc1nc(Cl)c2c3c(sc2n1)CCCCC3`, the inhibition is 69.8% (active).

As for `CCCCCC12CCC(CC(=O)O)(CC1)CC2`, the inhibition was 70.4% (active).

Consider `COc1ccc(C(N)c2csc(Nc3ccc(C(F)(F)F)cn3)n2)cc1` (stereo unspecified), for which the inhibition is 86.2% (active).

For `CCCc1nc2c(c(=O)c3ccccc3n2C)c(=O)n1CCc1ccccc1`, the inhibition is -32.5% (inactive).

`CN(Cc1ccsc1)C(=O)c1cccc2c(=O)c3ccccc3[nH]c12`: the inhibition was 43.6% (inactive).

Consider `CC(=O)Oc1ccc(CN2C(=O)C(CCc3ccccc3)ON=C2c2cnccn2)cc1` (stereo unspecified), for which the inhibition is 41.4% (inactive).

`CCC1CCCCN1C(=O)c1ccc(-c2cccc(Cl)c2)s1` (stereo unspecified): the inhibition was 81.8% (active).

In the case of `C=CCOc1ccc(/C=N\O)cc1Cl`, the inhibition is 86.2% (active).

For the compound `COc1ccc(C(C)Nc2ccc(C#N)cn2)cc1F` (stereo unspecified), the inhibition was 94.3% (active).

Consider `CCOC(=O)C(C)Sc1ncnc2c1nnn2-c1ccc(OC)cc1` (stereo unspecified), for which the inhibition is 75.5% (active).

As to `CCCCCCSc1nnc2[nH]c(=O)cc(N)n12`, the inhibition entry was “inactive”.

For `Cc1ccc(NC2CCCN(C(=O)c3cc4ccccc4o3)C2)cc1C` (stereo unspecified), the inhibition entry was “inactive”.

Consider `Cc1cccc(-c2ccc(NC(=O)C3CCN(C(=O)CC4CCCC4)CC3)cc2)c1`, for which the inhibition was 89.3% (active).

As for `C=CCn1cnc2c(c1=O)c1nc3ccccc3nc1n2CCC(C)C`, the inhibition was 12.7% (inactive).

On to `O=C(CCS(=O)(=O)c1ccccc1F)Nc1ccc(I)cc1`, for which the inhibition was 80.2% (active).

With `COc1cccc(-c2cnnc(N3CCC(c4ccccc4F)C3)n2)c1` (stereo unspecified), the inhibition is 41.2% (inactive).

On to `O=C(CN1CCCc2cccc(F)c21)Nc1cccc(F)c1`, for which the inhibition was 2.21% (inactive).

Take `CCCc1cc(=O)[nH]c(-n2nc(C)cc2N)n1`: the inhibition was 101% (active).

`CCCc1cc(=O)[nH]c(-n2nc(C)cc2NC(=O)c2cc(OCC)c(OCC)c(OCC)c2)n1`: the inhibition is 100% (active).

In the case of `C=C(C)COc1cccc(C(=O)NCc2noc(C3CCCC3)n2)c1`, the inhibition was 38.4% (inactive).

Turning to `C[n+]1c2cc(N)ccc2cc2ccc(N)cc21`, the inhibition was 92% (active).

For `O=C(Nc1cccc(-c2cccc(F)c2)c1)C1CCN(CC2CCOC2)CC1` (stereo unspecified), the inhibition is 19.5% (inactive).

`CCc1ccc(C(O)c2ncc(-c3cccc(C(F)(F)F)c3)[nH]2)cc1` (stereo unspecified): the inhibition was 34% (inactive).

Consider `Cc1cc(C)cc(NC(=O)CSc2nc(=O)n3ccc(C)cc3n2)c1`, for which the inhibition is -10.5% (inactive).

As to `CCOC(C)c1nc(CSc2ncnc3c2cnn3C)cs1` (stereo unspecified), the inhibition was 40% (inactive).

In the case of `CCC(C)C(=O)Nc1ccc(Cl)c2cccnc12` (stereo unspecified), the inhibition was -29.8% (inactive).

Regarding `CC1CC(=NNc2nc3ccccc3s2)CC(C)(C)C1` (stereo unspecified), the inhibition was 23.3% (inactive).

As for `COc1cc(NC(=O)c2ccc(C)o2)cc(OC)c1`, the inhibition is 81.4% (active).

`Cc1ncc(COc2ccc(-c3ccc(C#N)cc3)cc2)s1`: the inhibition is 43.5% (inactive).

For the compound `CSc1nnc(SCc2ccc([N+](=O)[O-])cc2)s1`, the inhibition is -12.4% (inactive).

Consider `O=C(Nc1cccc(-c2cccc(F)c2)c1)C1CCN(Cc2cccc3cnccc23)CC1`, for which the inhibition is 75.2% (active).

Take `CCCn1nc(C)c(CNc2ccc(Br)cc2)c1C`: the inhibition is 20% (inactive).

As for `COc1cc(N/N=C(/C)c2cccc(C(F)(F)F)c2)nc(SC)n1`, the inhibition is 41.1% (inactive).

Take `Cc1cc(C)cc(NC(=O)COc2coc(CN3CCc4ccccc43)cc2=O)c1`: the inhibition is 69.1% (active).

For the compound `Cc1ccc(CN(C)CC(=O)Nc2cc(Cl)ccc2C#N)cc1`, the inhibition is -19.5% (inactive).

As to `CNC(=O)c1ccccc1NC(=O)c1ccc(C)c(Br)c1`, the inhibition is 23.1% (inactive).

As to `Cc1ccn2c(=O)nc(SCc3ccc(Cl)cc3)nc2c1`, the inhibition was 77.5% (active).

In the case of `CC(C)CN1C(=O)C(=Cc2c(N3CCN(CCO)CC3)nc3ccccn3c2=O)SC1=S`, the inhibition was 7.51% (inactive).

In the case of `CCc1ccc(-c2cc(C(=O)N=Nc3c(O)[nH]c4ccccc34)[nH]n2)cc1`, the inhibition was 18.3% (inactive).

On to `CCc1c(C)nc(-n2nc(C)cc2NC(=O)c2ccc(F)c(F)c2)[nH]c1=O`, for which the inhibition is 99.7% (active).

`Oc1cc(-c2cccc3c2Sc2ccccc2S3)cc2c1OCCNC2`: the inhibition is 22% (inactive).

As for `CSc1c(C#N)c(SCC(=O)c2cc3ccccc3oc2=O)[nH]c(=O)c1C#N`, the inhibition is 83% (active).

On to `Cc1ccc(Cn2ncc3c(Nc4ccc(C)cc4)ncnc32)cc1`, for which the inhibition was 35.1% (inactive).

Regarding `NC(CCCc1ccccc1)c1ccccc1` (stereo unspecified), the inhibition was 15.7% (inactive).

As for `Clc1cccc(C2Nc3cccc4cccc(c34)N2)c1Cl`, the inhibition was 97.7% (active).

For `CN(C)CCCNc1cc(C(C)(C)C)nc2c(-c3ccc(Cl)cc3)cnn12`, the inhibition was 36.7% (inactive).

For `c1ccc(-c2cc(NCCCn3ccnc3)n3ncc(-c4ccccc4)c3n2)cc1`, the inhibition was -16.1% (inactive).

For orientation: inhibition means the relative decrease from the control value, in per cent.

The values are drawn from PubChem BioAssay AID1259343 (VanderVen Lab, College of Veterinary Medicine, Cornell …, 2017).
